Values joined by “and” are separate entries in the source; they are usually repeats but may differ in a detail not shown here. Equal values may be shown once. Inconclusive results are not listed. Where a call stands in place of a potency, no number is given. More than one record can exist for a structure, and the calls need not agree. Active and inactive are the calls of the source. Unless noted, the call rests on the fitted dose curve; in most records, active means well fitted curve in the direction sought with a large enough effect in the repeat runs; inconclusive means weak or mixed curves; inactive means no such curve, though single readings can be large; an effect the other way counts as inactive or inconclusive.
Key:
[1] = qHTS assay for small molecule agonists of the p53 signaling pathway (AID 651631; calls by dose curve; further: nearly all actives have a fitted effect of over 15% in size; further: potency means the concentration at half of the fitted maximal effect)
Summary of the method: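 We treat p53RE-bla HCT-116 cells with compounds for 16 h at 37 °C, add LiveBLAzer B/G FRET substrate for 2 h at room temperature, and measure fluorescence intensity.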

[2] = qHTS assay for small molecules that induce genotoxicity in human embryonic kidney cells expressing luciferase-tagged ATAD5 (AID 651632); further: nearly all actives have a fitted effect of over 15% in size
Summary of the method: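 Luminescence read-out: after 16 hr compound exposure at 37C, ATAD5-luciferase HEK293T cells received Amplite, 30 min RT, then CCD imaging. A rise in signal marks genotoxic stress.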

[3] = qHTS assay for small molecule agonists of the p53 signaling pathway - cell viability (AID 651633; calls by dose curve; further: nearly all actives have a fitted effect of over 30% in size; further: potency means the concentration at half of the fitted maximal effect)
Summary of the method: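 Viability counter-read: CellTiter-Glo luminescence (30 min, room temperature) in the same p53RE-bla plates. These plates had been exposed to compounds for 16 h at 37 C.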

[4] = qHTS assay for small molecules that induce genotoxicity in human embryonic kidney cells expressing luciferase-tagged ATAD5 - cell viability (AID 651634; calls by dose curve; further: nearly all actives have a fitted effect of over 25% in size)
Summary of the method: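 HEK293T ATAD5-luc cells, 2,000/well; compound 15.5 hr, 37C/5% CO2; CellTiter-Fluor 30 min, 37C; fluorescence read.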

[5] = qHTS assay for small molecule disruptors of the mitochondrial membrane potential - cell viability (AID 720634; calls by dose curve; further: nearly all actives have a fitted effect of over 20% in size; further: potency means the concentration at half of the fitted maximal effect)
Summary of the method: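 Luminescence from CellTiter-Glo (ATP content) gave viability in HepG2 cells, read in the same wells as the MMP dye assay after 1 hr compound exposure at 37 C.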

[6] = qHTS assay for small molecule disruptors of the mitochondrial membrane potential (AID 720635); further: potency means the concentration at half of the fitted maximal effect
Summary of the method: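 Mitochondrial membrane potential tracked with Mito-MPS dye, red aggregates (ex 540/em 590 nm) against green monomers (ex 490/em 535 nm). Compound treatment 1 hr at 37C, dye 30 min in HepG2.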

[7] = qHTS assay to test for compound auto fluorescence at 590 nm (red) in HepG2 cells (AID 720674)
Summary of the method: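 1 hr compound incubation on HepG2 cells, 37 C, 5% CO2; plate read ex 540 nm / em 590 nm; intensities reported as Rose Bengal sodium equivalents.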

[8] = qHTS assay to test for compound auto fluorescence at 535 nm (green) in HepG2 cells (AID 720675)
[9] = qHTS assay to test for compound auto fluorescence at 460 nm (blue) in HEK293 cells (AID 720678)
Summary of the method: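 HEK293 cells (2,000 per well, medium with 10% dialyzed FBS) attached for 4-5 hr at 37C, then received compound and stood overnight at 37C, 5% CO2. Blue fluorescence was read at Ex/Em 405/460 nm and expressed relative to triamterene.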

[10] = qHTS assay to test for compound auto fluorescence at 590 nm (red) in HEK293 cells (AID 720679)
Summary of the method: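 HEK293 cells (2,000/well, medium with 10% dialyzed FBS) attached for 4-5 hr at 37C, received 23 nL compound and were incubated overnight at 37C, 5% CO2. Red fluorescence was then read at 540/590nm Ex/Em, referenced to Rose Bengal sodium.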

[11] = qHTS assay to test for compound auto fluorescence at 535 nm (green) in HEK293 cells (AID 720680)
[12] = qHTS assay to test for compound auto fluorescence at 535 nm (green) in HEK293 cell free culture (AID 720682)
Summary of the method: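 Green-channel intensity (Ex/Em 485/535 nm) was recorded from compound-treated wells containing only DMEM with 10% FBS. Fluorescein provided the equivalency standard.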

[13] = qHTS assay to test for compound auto fluorescence at 590 nm (red) in HEK293 cell free culture (AID 720683)
Summary of the method: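 Red-channel autofluorescence of compounds in culture medium (DMEM, 10% FBS), no cells, measured at 540/590 nm. Rose Bengal sodium is the reference fluorophore for equivalence.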

[14] = qHTS assay to test for compound auto fluorescence at 590 nm (red) in HepG2 cell free culture (AID 720684)
Summary of the method: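 Cell-free; medium MEM + 10% FBS; compound or DMSO added by pintool; read Ex 540/Em 590 nm; Rose Bengal sodium as red reference fluorophore.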

[15] = qHTS assay to test for compound auto fluorescence at 460 nm (blue) in HepG2 cell free culture (AID 720685)
Summary of the method: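 Cell-free plates of MEM plus 10% FBS received 23 nL compound or DMSO vehicle; blue-channel (405/460 nm) intensity scored against triamterene as reference fluorophore.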

[16] = qHTS assay to test for compound auto fluorescence at 535 nm (green) in HepG2 cell free culture (AID 720686)
[17] = qHTS assay to test for compound auto fluorescence at 460 nm (blue) in HepG2 cells (AID 720687); further: potency means the concentration at half of the fitted maximal effect
Summary of the method: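 Blue-channel autofluorescence (Ex/Em 405/460 nm, triamterene-equivalent) was measured after 1 hr compound exposure at 37 C, 5% CO2. Cells were HepG2, plated overnight at 37 C in MEM plus 10% FBS.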

[18] = target: Glucocorticoid receptor (Homo sapiens) (UniProt P04150); assay: qHTS assay to identify small molecule agonists of the glucocorticoid receptor (GR) signaling pathway (AID 720691; active means well fitted activation curve with a large enough effect in the signal ratio in the repeat runs, not every such curve was filed as active; the % refers to the signal ratio); conditions: GR-bla HeLa, beta-lactamase reporter ratio, 18 h; activation: at 62.4 µM (top of the series)
Glucocorticoid receptor (Homo sapiens), sequence (P04150 whole entry, looked up): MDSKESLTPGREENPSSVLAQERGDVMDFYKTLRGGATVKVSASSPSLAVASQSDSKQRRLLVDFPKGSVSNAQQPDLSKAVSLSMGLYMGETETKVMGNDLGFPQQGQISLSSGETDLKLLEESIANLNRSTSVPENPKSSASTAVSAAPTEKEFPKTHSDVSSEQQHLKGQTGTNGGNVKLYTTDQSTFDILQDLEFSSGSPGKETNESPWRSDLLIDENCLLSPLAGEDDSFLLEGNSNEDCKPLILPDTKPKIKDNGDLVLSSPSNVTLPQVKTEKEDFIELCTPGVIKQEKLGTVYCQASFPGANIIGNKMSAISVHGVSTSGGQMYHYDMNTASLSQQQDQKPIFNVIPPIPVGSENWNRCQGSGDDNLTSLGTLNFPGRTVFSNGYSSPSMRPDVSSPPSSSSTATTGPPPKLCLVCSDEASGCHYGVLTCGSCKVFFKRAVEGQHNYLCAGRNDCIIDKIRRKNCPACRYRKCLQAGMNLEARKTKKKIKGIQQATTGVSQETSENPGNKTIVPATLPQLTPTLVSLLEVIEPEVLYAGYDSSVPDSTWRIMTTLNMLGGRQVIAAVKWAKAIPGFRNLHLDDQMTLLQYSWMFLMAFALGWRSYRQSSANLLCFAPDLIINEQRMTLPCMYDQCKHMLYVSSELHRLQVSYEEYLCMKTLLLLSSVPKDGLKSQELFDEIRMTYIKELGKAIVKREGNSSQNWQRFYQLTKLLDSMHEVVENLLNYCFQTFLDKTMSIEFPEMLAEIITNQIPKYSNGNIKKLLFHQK
Summary of the method: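 HeLa GR-bla reporter line; cells pre-incubated 4 h, compound in DMSO 18 h at 37 C; LiveBLAzer B/G FRET substrate 2 h RT; fluorescence intensity read-out.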

[19] = target: Glucocorticoid receptor (Homo sapiens) (UniProt P04150); assay: qHTS assay to identify small molecule antagonists of the glucocorticoid receptor (GR) signaling pathway (AID 720692; active means well fitted inhibition curve with a large enough effect in the signal ratio in the repeat runs, not every such curve was filed as active; the % refers to the signal ratio; further: potency means the concentration at half of the fitted maximal effect)
Summary of the method: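 Read-out: beta-lactamase FRET substrate fluorescence, 2 h at room temperature, in HeLa cells stably carrying a GRE-driven bla reporter. Compounds were co-incubated with 5 nM dexamethasone agonist (final) for 18 h at 37 C.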

[20] = qHTS assay to test for compound auto fluorescence at 460 nm (blue) in HEK293 cell free culture (AID 720681)
Summary of the method: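 Blue fluorescence (Ex 405/Em 460 nm, triamterene-equivalent) was read immediately after pin transfer of compound or DMSO into medium (DMEM, 10% FBS) without cells.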
Tags describe the fitted curve by direction and shape or compound fluorescence and quenching.

Compound | Potency [1] | Potency [2] | Potency [3] | Potency [4] | Potency [5] | Potency [6] | outcome [7] | Potency [8] | Potency [9] | outcome [10] | outcome [11] | outcome [12] | outcome [13] | outcome [14] | Potency [15] | Potency [16] | Potency [17] | Potency [18] | Potency [19] | Potency [20]
COC(=O)[C@H]1[C@H]2C[C@H]3c4[nH]c5ccccc5c4CCN3C[C@H]2CC[C@@H]1O | inactive | inactive | inactive | inactive | inactive | inactive | inactive | inactive | inactive | inactive | inactive | inactive | inactive | inactive | inactive | inactive | inactive | – | – | –
COc1cc(/C=C/C(=O)CC(=O)/C=C/c2ccc(O)c(OC)c2)ccc1O | 13.3 µM (active) and 13.8 µM (active) | inactive | 18.8 µM (active) and 54.8 µM (active) | inactive | 11.9 µM (active) and 21.8 µM (active) | 750 nM (active) and 1.68 µM (active) and 548 nM (active) | inactive | inactive | inactive | inactive | inactive | inactive | inactive | inactive | – | inactive | 39.8 µM [fluorescent] (active) | inactive | 23.9 µM (active) and inactive | –
O=C1c2ccccc2C(=O)C1c1ccc(F)cc1 | inactive | inactive | inactive | inactive | inactive | inactive | inactive | inactive | inactive | – | inactive | inactive | inactive | inactive | inactive | inactive | inactive | inactive | inactive | inactive
NCC[C@H](O)C(=O)N[C@@H]1C[C@H](N)[C@@H](O[C@H]2O[C@H](CN)CC[C@H]2N)[C@H](O)[C@H]1O[C@H]1O[C@H](CO)[C@@H](O)[C@H](N)[C@H]1O | inactive | inactive | inactive | inactive | inactive | inactive | inactive | inactive | inactive | – | inactive | inactive | inactive | inactive | inactive | inactive | inactive | – | – | inactive
C[S+](C)CCC(N)C(=O)O (configuration not stated) | inactive | inactive | inactive | inactive | inactive | inactive | inactive | inactive | inactive | – | inactive | inactive | inactive | inactive | inactive | inactive | inactive | inactive | inactive | inactive
O=C(O)/C=C/C(=O)Nc1ccc(S(=O)(=O)Nc2nccs2)cc1 | inactive | inactive | inactive | inactive | inactive | inactive | inactive | inactive | inactive | inactive | inactive | – | inactive | inactive | inactive | inactive | inactive | inactive | inactive | inactive
NC(=S)NS(=O)(=O)c1ccc(N)cc1 | inactive | inactive | inactive | inactive | inactive | inactive | inactive | inactive | inactive | inactive | inactive | inactive | inactive | inactive | inactive | inactive | inactive | – | – | –
O=C(O)/C=C/C(O)c1ccc(Cl)cc1 (configuration not stated) | inactive | inactive | inactive | inactive | inactive | inactive | inactive | inactive | inactive | inactive | inactive | – | inactive | inactive | inactive | inactive | inactive | inactive | inactive | inactive
CCN(CC)C(=O)[C@]1(c2ccccc2)C[C@@H]1CN | inactive | inactive | inactive | inactive | inactive | inactive | inactive | inactive | inactive | inactive | inactive | inactive | inactive | inactive | inactive | inactive | inactive | inactive | inactive | –
C[C@@H]1C[C@H]2[C@@H]3C[C@H](F)C4=CC(=O)C=C[C@]4(C)[C@@]3(Cl)[C@@H](O)C[C@]2(C)[C@H]1C(=O)COC(=O)C(C)(C)C | inactive | inactive | inactive | inactive | inactive | inactive | inactive | inactive | inactive | inactive | inactive | inactive | inactive | inactive | inactive | inactive | inactive | – | – | –
O=P(O)(O)CP(=O)(O)O | inactive | inactive | inactive | inactive | inactive | inactive | inactive | inactive | inactive | inactive | inactive | inactive | inactive | inactive | inactive | inactive | inactive | inactive | – | –
O=S(=O)(O)CC(S)CS (configuration not stated) | inactive | inactive | inactive | inactive | inactive | inactive | inactive | inactive | inactive | inactive | inactive | inactive | inactive | inactive | inactive | inactive | inactive | inactive | inactive | –
CC/C(=C(/CC)c1ccc(OP(=O)(O)O)cc1)c1ccc(OP(=O)(O)O)cc1 | inactive | inactive | inactive | inactive | inactive | inactive | inactive | inactive | inactive | inactive | inactive | inactive | inactive | inactive | inactive | inactive | inactive | – | – | –
CC(C)=CCC/C(C)=C/CC/C(C)=C/CC/C(C)=C/CC1=C(C)C(=O)c2ccccc2C1=O | inactive | inactive | inactive | inactive | inactive | inactive and 13.3 µM (active) | inactive | inactive | inactive | inactive | inactive | inactive | inactive | inactive | inactive | inactive | inactive | – | – | –

Source: PubChem BioAssay (Tox21)
